According to PubChem BioAssay AID1259422 (The Scripps Research Institute Molecular Screening Center, 2018):
About 9,300 (1.5%) of roughly 640,000 compounds were called active. Rule as the data show it: active = inhibition above about 32%; inactive = the rest. Many of the other results were omitted from the sample, so actives are more common in it than they were.

Assay: TEAD-YAP interaction inhibition, primary screen, TEAD-YAP interaction inhibitor project, luminescence, HEK-TIYL cells (AID 1259422);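 also: 0% = median of test compound wells and 100% = reference inhibitor wells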
Settings: TEAD-Gal4/YAP UAS-luciferase luminescence, at 9.12 µM, stronger effect = higher value

Row | Compound | inhibition
1 | COc1ccc(-n2ncc3c(Nc4ccc(F)c(Cl)c4)ncnc32)cc1 | 13.3% (inactive)
2 | O=C(O)CCCCCN1C(=O)/C(=C/c2ccc3c(c2)OCO3)SC1=S | 43.9% (active)
3 | Cc1cccc2c1CC(=O)NC21CCN(Cc2ccc3ccccc3c2)CC1 | 7.07% (inactive)
4 | CCOC(=O)c1c(NC(=O)c2cccc(C)c2)sc2c1CCC2 | 1.21% (inactive)
5 | Cc1cc(NC(=O)Cc2nn(C)c(=O)c3ccccc23)ccc1Br | 4.56% (inactive)
6 | Cc1nc(-c2ccc(NC(=O)c3cccs3)cc2)cs1 | 48.2% (active)
7 | COc1cccc(Nc2nnc(Cc3ccc(Cl)cc3)c(=O)[nH]2)c1 | 7.31% (inactive)
8 | Fc1ccc(CN2CCOCC2)cc1F | -5.29% (inactive)
9 | CC(=O)Nc1cccc(-c2nc3cccnc3s2)c1 | -43.1% (inactive)
10 | COc1cccc(/C=N/Nc2nc(=O)[nH]nc2C)c1OC | -7.82% (inactive)
11 | Cc1cccc(C2c3[nH]c4ccccc4c3CCN2C(=O)Cn2nc(C)nc2C)n1 (configuration not stated) | -0.52% (inactive)
12 | CCOC(=O)c1ccc2nc(C34CC5CC(CC(C5)C3)C4)ccc2c1 | 46.2% (active)
13 | CCOc1cc2c(cc1OCC)C(c1cc(OC)ccc1F)NCC2 (configuration not stated) | 4.41% (inactive)
14 | COc1ccc2nc(NC(=O)CN3C(=S)NC(C)(C)CC3C)sc2c1 (configuration not stated) | 3.44% (inactive)
15 | COc1ccccc1-n1nnnc1S(=O)(=O)Cc1ccc(Cl)cc1 | 48.7% (active)
16 | Cc1ccc(C(=O)Nc2nccs2)cc1C | -7.57% (inactive)
17 | COc1cccc(CN2CCN(Cc3cn[nH]c3-c3cccc(F)c3)CC2CCO)c1 (configuration not stated) | 6.95% (inactive)
18 | CSC1=C(C#N)C(c2ccccc2[N+](=O)[O-])C2=C(CC(C)(C)CC2=O)N1 (configuration not stated) | 15.7% (inactive)
19 | OC[C@@H]1CCCN1c1ccnc2c(-c3ccc4c(c3)OCO4)cnn12 | 55.2% (active)
20 | CCC(=O)N1c2ccccc2C2=C(SC(C(=O)OC)=C(C(=O)OC)C23SC(C(=O)OC)=C(C(=O)OC)S3)C1(C)C | 3.65% (inactive)
21 | CCSCCOC(=O)C1=C(C)NC2=C(C(=O)CC(c3ccccc3)C2)C1c1ccccc1 (configuration not stated) | 7.09% (inactive)
22 | COc1ccc(OC)c(NC(=O)CSc2nc3cc(OC)ccc3cc2C#N)c1 | 6.71% (inactive)

Row | Compound | inhibition
23 | O=C(COC(=O)c1cc(-c2ccccc2)nc2ccccc12)c1ccccc1 | -10% (inactive)
24 | CC(C)(C)c1ccc(C(=O)NNC(=O)c2ccccn2)cc1 | 41.6% (active)
25 | O=c1oc2ccccc2cc1-c1cn2c(n1)sc1cc(Cl)ccc12 | 62.5% (active)
26 | O=C1CCCN1CCCNc1cc(-c2cccs2)ncn1 | -13.2% (inactive)
27 | O=C(c1cc(-c2ccc(Cl)cc2)nc2ccccc12)N1CCN(c2ccc([N+](=O)[O-])cc2)CC1 | 3.06% (inactive)
28 | Cc1cc2nc(-c3ccc(NC(=O)c4cc5ccccc5o4)cc3)oc2cc1C | -23.6% (inactive)
29 | Fc1ccc(Nc2ncnc3c2cnn3-c2ccccc2)cc1 | -36.2% (inactive)
30 | CCOc1ccc(-c2cn(-c3ccc(OC)cc3)c(SCC(=O)Nc3ccccc3C)n2)cc1 | -24.2% (inactive)
31 | CCOc1ccc2cc(C#N)c(SCC(=O)NCc3ccc(OC)cc3)nc2c1 | 3.49% (inactive)
32 | CN1C(=O)C(O)=C(c2ccccc2)S1(=O)=O | 5.68% (inactive)
33 | Cc1cc(=O)oc2c(/C=N\NC(=O)c3ccc(Br)cc3)c(O)ccc12 | 5.44% (inactive)
34 | Cc1cnc(-c2c(C)noc2C)nc1Nc1ccc(N2CCOCC2)cc1 | -11.4% (inactive)
35 | CC1CCN(S(=O)(=O)c2cc(C(=O)Oc3cccc(NC(=O)c4ccccc4)c3)c(Cl)cc2Cl)CC1 | -2.37% (inactive)
36 | CCN1CCN(C2=C(Cl)C(=O)N(c3cccc(C(=O)OC)c3)C2=O)CC1 | 23.4% (inactive)
37 | CCN(CC)S(=O)(=O)c1ccc(N2CCc3ccccc32)c([N+](=O)[O-])c1 | -8.71% (inactive)
38 | CN(C)c1cc(-c2nnc(SCc3ccccn3)n2C)nc(N(C)C)n1 | 1.09% (inactive)
39 | CCn1c(SCC(=O)Nc2nc3ccc(OC)cc3s2)nc2cccnc21 | 3.19% (inactive)
40 | OC1CCN(c2ccc(Nc3nccc(-c4cc(N5CCOCC5)cc(C(F)(F)F)c4)n3)cc2)CC1 | 31.8% (inactive)
41 | Cc1ccc(NC(=O)/N=C/c2sc(=O)[nH]c2O)cc1 | -3.99% (inactive)
42 | CCOC(=O)C1CCN(S(=O)(=O)c2cc(Br)ccc2OCC)CC1 | 0.17% (inactive)
43 | CCN1C(=O)N/C(=C/c2ccccc2OCc2ccc(C(=O)O)cc2)C1=O | -1.26% (inactive)
44 | O=C1CC(=O)Nc2cc(S(=O)(=O)N3CCCc4ccccc43)ccc2N1 | 5.24% (inactive)

Row | Compound | inhibition
45 | COCCNC(=O)/C(C#N)=C/c1ccc(N2CCOCC2)cc1 | -20.6% (inactive)
46 | C=CCNC(=O)C1CCCN1S(=O)(=O)c1ccc(Cl)cc1 (configuration not stated) | 57.2% (active)
47 | COc1cc(Nc2nc(NCc3cccnc3)nc3c2ncn3-c2ccsc2)cc(OC)c1OC | 0.91% (inactive)
48 | O=C1c2cc(S(=O)(=O)N3CCCC3)ccc2-c2ccc(S(=O)(=O)N3CCCC3)cc21 | -1.36% (inactive)
49 | O=C1c2ccccc2C(=O)N1CCC(=O)N1c2ccccc2Sc2ccccc21 | -5.51% (inactive)
50 | O=C(CN(c1ccc(Cl)cc1Cl)S(=O)(=O)c1ccccc1)Nc1ccc(Cl)c(Cl)c1 | -0.39% (inactive)
51 | COc1ccc(NC(=O)C2Cc3ccccc3CN2S(=O)(=O)c2ccc(C)cc2)cc1 (configuration not stated) | 12.4% (inactive)
52 | NC1=NC(=Nc2ccc(N3CCCCC3)cc2)c2ccccc21 | 60.5% (active)
53 | O=C(NCc1ccc2c(c1)OCO2)c1cccnc1SCc1cccc(Br)c1 | 10.6% (inactive)
54 | CCOc1ccc(NC(=O)c2ccc(Br)c(S(=O)(=O)N3CCCC3)c2)cc1 | 35.5% (active)
55 | OC(CN1CCN(c2ccccc2F)CC1)Cn1nnnc1-c1ccccc1 (configuration not stated) | 2.32% (inactive)
56 | COC(=O)CNC(=O)CC1C(=O)NCCN1Cc1ccc(F)cc1 (configuration not stated) | -2% (inactive)
57 | Cn1ncc2c(Nc3cccc4ccccc34)ncnc21 | -0.77% (inactive)
58 | O=C(Cn1c(SCC(=O)N2CCCC2)nc2ccccc21)NC1CCCC1 | 3.72% (inactive)
59 | N#C/C(=C\c1ccc(N2CCOCC2)cc1)c1ccccn1 | 90.2% (active)
60 | Cc1ccc(S(=O)(=O)Nc2ccccc2C(=O)NN)cc1 | 12.8% (inactive)
61 | O=C(Cc1cc(=O)[nH]c(=O)[nH]1)NCCCc1ccccc1 | -5.86% (inactive)
62 | COC(=O)c1ccccc1NC(=O)C(=O)Nc1ccccc1C(=O)OC | -3.84% (inactive)
63 | O=C(CCSc1ccccc1)Nc1cccc2ccc(-n3ccnc3)nc12 | -3.58% (inactive)
64 | COc1ccccc1N1CCN(c2c(-c3ccc(Cl)cc3)c(=O)c2=O)CC1 | 70.2% (active)
65 | Cc1sc2nc3n(c(=O)c2c1C)N=C(c1cccs1)CS3 | 50.3% (active)
66 | CCOC(=O)N1CCc2c(sc(NC(=O)CCSc3ccccc3)c2C#N)C1 | 44.1% (active)

Row | Compound | inhibition
67 | CCOc1cc(Br)c([N+](=O)[O-])cc1OCC | -4.81% (inactive)
68 | Cc1ccsc1/C=N/NS(=O)(=O)c1ccc(Br)cc1 | -2.4% (inactive)
69 | CC1CN(CCC(=O)N2CCCN(C3Cc4ccccc4C3)CC2)Cc2ccccc2O1 (configuration not stated) | -10.5% (inactive)
70 | Cc1noc(C)c1S(=O)(=O)N1CCCC(C(=O)Nc2cccc(Cl)c2C)C1 (configuration not stated) | 3.39% (inactive)
71 | CCN(Cc1ccccc1)S(=O)(=O)c1cc(C(=O)Nc2cccc(C)c2)ccc1F | 51.1% (active)
72 | COc1ccc(CC(=O)Nc2ccc(-c3cn4c(C)csc4n3)cc2)cc1 | -12.5% (inactive)
73 | OC1CCN(c2ccnc3c(-c4cccc(C(F)(F)F)c4)cnn23)CC1 | 10% (inactive)
74 | CC(=O)N1CCc2c(sc(NC(=O)CCSc3ccccc3)c2C(N)=O)C1 | 3.99% (inactive)
75 | N#Cc1cccc(-c2ccnc(Nc3ccc(N4CCOCC4)cc3)n2)c1 | -9.11% (inactive)
76 | Cn1ncc(Cl)c1-c1nc2ccccc2[nH]1 | -8.92% (inactive)
77 | COc1ccc2c(c1)CC(C(=O)Nc1nc3ccc(-c4cn[nH]c4C)cc3s1)CO2 (configuration not stated) | 53.5% (active)
78 | Cc1ccc(Nc2nc(-c3ccc(Br)cc3)cs2)cc1Cl | -7.82% (inactive)
79 | CCc1ccc(CC(=O)N2CC(=O)Nc3ccccc32)cc1 | 49.8% (active)
80 | COc1ccc(-c2nc(C)cc(NCc3ccccc3)n2)cc1 | -42.8% (inactive)
81 | CC(=O)N1c2ccc(NC(=O)c3ccccc3)cc2C(C)(c2ccc(C)cc2)CC1(C)C (configuration not stated) | 13.9% (inactive)
82 | CCn1nnc2c1CCN(CC(O)C(C)(C)C)C2 (configuration not stated) | -9.09% (inactive)
83 | Cc1ccc(C)c(C(=O)NCc2nc(-c3ccccc3)no2)c1 | 9.38% (inactive)
84 | COc1cccc(-c2nc3ccccc3c(=O)n2NC(=O)c2ccccc2C)c1 | 2.18% (inactive)
85 | CCOc1ccc(Cc2c(Cl)nc(SC)nc2N(CC)CC)cc1 | 2.33% (inactive)
86 | NC(=S)N/N=C/c1c(Sc2ccccn2)nc2ccccn2c1=O | -6.3% (inactive)
87 | O=[N+]([O-])c1cccc(S(=O)(=O)NNc2ccccc2)c1 | 2.84% (inactive)
